# Results filed as inconclusive are left out. Where a call stands in place of a potency, no number is given. The source made the active and inactive calls. The call rests on the fitted dose curve.
# Assay: qHTS assay for small molecule agonists of the antioxidant response element (ARE) signaling pathway - cell viability counter screen (AID 743203); further: nearly all actives have a fitted effect of over 55% in size
# Conditions: ARE-bla HepG2 viability, CellTiter-Glo luminescence, 16 h; series mostly up to 73.3 µM
# Source text: National Center for Advancing Translational Sciences [NCATS]
# NIH Chemical Genomics Center [NCGC]
# U.S. Environmental Protection Agency [EPA]
# National Institutes of Environmental Health Sciences [NIEHS]
# National Toxicology Program [NTP]
# U.S. Food and Drug Administration [FDA]
# Oxidative stress has been implicated in the pathogenesis of a variety of diseases ranging from cancer to neurodegeneration. The antioxidant response element (ARE) signaling pathway plays an important role in the amelioration of oxidative stress. The CellSensor ARE-bla HepG2 cell line (Invitrogen) can be used for analyzing the Nrf2/antioxidant response signaling pathway. Nrf2 (NF-E2-related factor 2) and Nrf1 are transcription factors that bind to AREs and activate these genes. The CellSensor ARE-bla Hep G2 cell line contains a beta-lactamase reporter gene under control of the Antioxidant Response Element (ARE) stably integrated into HepG2 cells. The activation of the report gene under culture conditions can be detected by fluorescence intensity. This cell line has been used to screen the Tox21 10K compound library to identify agonists that induce oxidative stress. The cytotoxicity of the Tox21 compound library against the ARE-bla cell line was tested in parallel by measuring the cell viability using CellTiter-Glo assay (Promega, Madison, WI) in the same wells.
# Tox21 Assay Protocol Summary:
# ARE-bla HepG2 cells were dispensed at 2,000 cells/5 ul/well in 1536-well white wall/solid bottom plates using a Multidrop Combi (ThermoFisher Scientific, Waltham, MA) dispenser. After the assay plates were incubated at 37C/5% CO2 for 5 hrs, 23 nL of compounds dissolved in DMSO, positive controls or DMSO only was transferred to the assay plate by a pintool work station (Kalypsys, San Diego, CA). The plates were incubated at 37C/5% CO2 for 16 hrs, followed by addition of 4 ul/well of CellTiter-Glo reagent into the assay plates using a Flying Reagent Dispenser (Aurora Discovery, San Diego, CA). After 30 min incubation at room temperature, the luminescence intensity in the assay plates was measured using a ViewLux (PerkinElmer, Shelton, CT) plate reader.
row,Compound,Potency
1,N[C@H](Cc1c[nH]c2ccccc12)C(=O)O,inactive
2,CC(C)c1cccc(C(C)C)c1,inactive
3,OC1C(O)C(O)C(O)C(O)C1O (stereo not given),inactive
4,O=C(O)c1ccccc1C(=O)O,inactive
5,C=CC[N+](C)(C)CC=C,inactive
6,CC1(C)S[C@@H]2[C@H](NC(=O)COc3ccccc3)C(=O)N2[C@H]1C(=O)O,inactive
7,CC(C)(C)c1cc(Cc2cc(C(C)(C)C)c(O)c(C(C)(C)C)c2)cc(C(C)(C)C)c1O,inactive
8,CCCCCCCCCCCCCCCCO,inactive
9,CCNc1cccc(C)c1,inactive
10,COc1ccc([N+](=O)[O-])cc1N,inactive
11,C=C(C)[C@H]1CC=C(C)C(=O)C1,inactive
12,CC(C)CCCCCCCOC(=O)CCCCC(=O)OCCCCCCCC(C)C,inactive
13,Cc1ccc2ncccc2c1,inactive
14,CCOC(=O)c1ccc(N)cc1,inactive
15,Cc1ccc(S(=O)(=O)N=C=O)cc1,inactive
16,CCCCCCCO,inactive
17,CN(C)c1ccc(O)c2c1C[C@H]1C[C@H]3[C@H](N(C)C)C(=O)C(C(N)=O)=C(O)[C@@]3(O)C(=O)C1=C2O,inactive
18,O=C1CCCC1,inactive
19,CCCCCCCCCCO,inactive
20,NCCN1CCNCC1,inactive

row,Compound,Potency
1,CC1(C)OC[C@@H]2O[C@@]3(C(=O)O)OC(C)(C)O[C@H]3[C@@H]2O1,inactive
2,CC(C)=CCl,inactive
3,CC(=O)OCc1ccco1,inactive
4,COC(=O)c1cccnc1,inactive
5,NC(=S)NNC(N)=S,inactive
6,COc1cc(OC)c(C(=O)CCCN2CCCC2)c(OC)c1,inactive
7,CC(=O)OCCOC(C)=O,inactive
8,CCCCOC(=O)c1ccc(N)cc1,inactive
9,O=S(=O)(O)c1ccccc1,inactive
10,Brc1ccc(Br)c(Br)c1,inactive
11,C=CC(=O)OCCC(=O)O,inactive
12,O=C(O)CCCCCCCCC(=O)O,inactive
13,CC(=O)c1ccc(O)cc1,inactive
14,O=[N+]([O-])c1ccc2nc[nH]c2c1,inactive
15,CN(C)CCOC(=O)COc1ccc(Cl)cc1,inactive
16,COc1ccc(OC)cc1,inactive
17,CSc1ccc(Cl)cc1,inactive
18,CC(C)(C#N)c1cc(Cn2cncn2)cc(C(C)(C)C#N)c1,inactive
19,CNC(=O)Oc1ccc2c(c1)[C@]1(C)CCN(C)[C@@H]1N2C,inactive
20,CN(C)c1ccc(Cc2ccc(N(C)C)cc2)cc1,inactive

# — PubChem BioAssay (Tox21)
